These results are taken from PubChem BioAssay (NCATS).

Assay [1] in a line: AP1 Signaling Pathway (AID 357; active = well fitted curve in either direction with a large enough effect, not every such curve was filed as active;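 also: ME-180 reporter cells stimulated with EGF at its EC50 level; % is scaled to controls: 0 for no effect and ±100 for the full control effect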). In short, it runs like this:
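In this screen, ME-180 cells in Opti-MEM with 0.5% dialyzed FBS received EC50 EGF and compound titrations for 5 h. AP-1 reporter beta-lactamase was detected via CCF4 ratio, giving AC50 for positive and negative modulators.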

The target of assay [2] is Cytochrome P450 1A2 (Homo sapiens) (UniProt P05177). The experiment in a line: p450-cyp1a2 (AID 410; calls by dose curve; also: potency is read from the fitted curve at half-maximal effect;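 as to activity change, negative = inhibition: -100% = full effect of reference inhibitor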). Put shortly:
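O-Demethylation of luciferin 6' methyl ether by human CYP1A2 is monitored as luciferase luminescence. Substrate sits at Km (100uM); enzyme is 20nM. Values are scaled to 57 uM furafylline as maximal inhibition.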

Assay [3] in a line: NFAT Signaling Pathway (AID 444; active = well fitted curve in either direction with a large enough effect, not every such curve was filed as active;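 also: carbachol stimulus at about its EC50 of 1 µM final; % is scaled to controls: 0 for no effect and ±100 for the full control effect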). Conditions: Jurkat NFAT-bla M1, carbachol, beta-lactamase ratio, 5 h. Put shortly:
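Read-out: CCF4 FRET ratio (460 nm/530 nm) after 1 h RT dye loading, used for %activity and AC50 from titration series. Cells: Jurkat NFAT-β-lactamase/M1 line, treated with compound plus 1 uM carbachol for 5 h, 37 °C.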

In assay [4] the target is Glucocorticoid receptor (Homo sapiens) (UniProt P04150). The experiment in a line: GR-GFP Redistribution (AID 450;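 active = compounds whose dose series gives a full or clear partial fitted curve of increased nuclear translocation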; also: potency is read from the fitted curve at half-maximal effect). The conditions noted are these: U2OS GR-GFP nuclear translocation, laser cytometry, 2 h.
Assay [5] has the same target. The experiment in a line: GR-EFC Redistribution (AID 451; calls by dose curve; also: potency is read from the fitted curve at half-maximal effect). The conditions noted are these: CHO-K1 GR-EFC translocation, beta-gal luminescence, 2 h. Put shortly:
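Translocation of GR-ED fusion to nuclear EA restores b-gal, read by luminescence after 1 h room-temperature detection. Engineered CHO-K1 biosensor cells, 1,000/well, exposed 2 h at 37 C to titrations up to 46 uM final.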

The target in assay [6] is 3',5'-cyclic-AMP phosphodiesterase 4B (Homo sapiens) (UniProt Q07343). In words: qHTS Assay for Inhibitors of PDE-IV (AID 607; active = well fitted activation curve with a large enough effect in the main read-out, with a control signal flat, not every such curve was filed as active; also: % of control where 0% means no effect). In short, it runs like this: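 The readout is membrane depolarisation from a cAMP-sensing CNG channel, detected with a potential dye at ex 535/em 590. Cells were HEK293-derived (endogenous PDE-IV) at 1000 cells/well, titrated up to 22.9 uM final.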

Assay [7] has as its target Ubiquitin carboxyl-terminal hydrolase 1 (Homo sapiens) (UniProt O94782). The experiment in a line: Inhibitors of USP1/UAF1: Pilot qHTS (AID 504865).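 Also: rhodamine fluorescence freed from ubiquitin-rhodamine substrate followed over time; top concentration of the series differs between compounds; % is scaled to controls: 0 for no effect and ±100 for the full control effect; nearly all actives have a fitted effect of over 35% in size.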 Put shortly:
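Deubiquitinase activity followed as kinetic rhodamine fluorescence release from 150 nM Ub-Rho. 1 nM USP1/UAF1 with compound, after 15 min room-temperature preincubation, in HEPES pH 7.8 buffer containing TCEP, EDTA, BSA and Tween-20.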

The nature of assay [8]: qHTS profiling for inhibitors of Plasmodium falciparum proliferation (AID 504749). Also: potency is read from the fitted curve at half-maximal effect; nearly all actives have a fitted effect of over 60% in size. Conditions: P. falciparum in erythrocytes, SYBR Green DNA, 72 h; parasite line A. In short, it runs like this:
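SYBR Green fluorescence of parasite DNA, read after lysis and overnight dark incubation, measured growth over 72 h in erythrocyte culture at 0.3% parasitemia and 2.5% hematocrit. Data normalised to DMSO and 0.29 uM artemisinin, with plate-drift correction.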

The nature of assay [9]: Confirmation and Secondary Assay for Modulators of Hemoglobin Beta Chain Splicing at IVS2 654 locus (AID 910).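 Also: HeLa cells stably carrying EGFP split by mutant beta-globin IVS2-654 intron; per-well total GFP intensity by laser scanning cytometry after 2-day treatment; % of control where 0% means no effect.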 In short, it runs like this: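 Readout: per-well total peak green fluorescence (488 nm ex, 500–520 nm em) from objects 5–250 µm, reflecting correct splicing of an EGFP-654 reporter. Compounds were applied for 2 days at 37 °C to overnight-plated HeLa EGFP-654 cells; controls were DMSO and 500 nM IVS2-654 PNA.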

Assay [10] can be described thus: Confirmation and Secondary Assay for Modulators of Hemoglobin Beta Chain Splicing at IVS2 705 locus (AID 930).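 Also: HeLa cells stably expressing the EGFP-705 splicing reporter; % of control where 0% means no effect.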 In short, it runs like this: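 HeLa cells stably carrying EGFP interrupted by mutant beta-globin IVS2-705 intron (CMV-driven) were seeded at 500 cells/well, treated next day with compound for 2 days at 37C; corrected splicing restores EGFP, read as total peak GFP intensity per well.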

For assay [11], the target named is Androgen receptor (Homo sapiens) (UniProt P10275). The experiment in a line: qHTS assay for small molecule agonists of androgen receptor signaling (AID 588515; active = well fitted curve in the direction sought with a large enough effect in the signal ratio, with a control signal flat; the % refers to the signal ratio; also: % is scaled to controls: 0 for no effect and ±100 for the full control effect). The conditions noted are these: AR-UAS-bla HEK293, beta-lactamase ratio, agonist 16 h; active compounds read high. Put shortly: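 Stimulation of an AR-responsive β-lactamase reporter in GripTite HEK293 cells was measured after 16 h compound exposure at 37 °C, via CCF4 fluorescence after 2 h RT. EC50 from Hill fits, normalized to R1881 at 30 nM.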

Assay [12] shares this target. The experiment in a line: qHTS assay for small molecule antagonists of androgen receptor signaling (AID 588516; active = well fitted curve in the direction sought with a large enough effect in the signal ratio, with a control signal flat, not every such curve was filed as active; the % refers to the signal ratio; also: % is scaled to controls: 0 for no effect and ±100 for the full control effect). In short, it runs like this: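 Antagonist mode: inhibition of R1881-stimulated (10 nM final) bla reporter in GeneBLAzer AR HEK 293 cells, 16 h at 37C, compounds titrated. IC50 and efficacy from Hill-equation fits of 405/460–530 nm FRET ratios.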
Assay [13] in a line: qHTS assay for small molecule activators of the nuclear factor-kappa B (NF-kB) signaling pathway (AID 651749; active = well fitted activation curve with a large enough effect in the signal ratio; the % refers to the signal ratio; also: % of control where 0% means no effect). The conditions noted are these: NF-kB-bla ME-180 cells, beta-lactamase FRET ratio, 16 h; activation: active compounds read high. Put shortly:
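Activation measured after 16 hr compound treatment at 37C, 5% CO2, of 2,000 ME-180 cells/well stably expressing an NF-kB response element–driven beta-lactamase reporter, via FRET-disruption fluorescence.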

Assay [14] is described as follows: qHTS assay to identify small molecules that stimulate interleukin-8 (IL-8) secretion (AID 651758; active = well fitted activation curve with a large enough effect in the signal ratio; the % refers to the signal ratio; also: 0% is about no effect). In short, it runs like this:
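Secreted IL-8 measured homogeneously by TR-FRET (two labelled anti-IL-8 antibodies, 1-3 h at room temperature) after a 16 h, 37 C compound treatment of THP-1 cells at 2000 cells/well.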

Assay [15] in a line: Stat Signaling Pathway (AID 446; active = well fitted curve in either direction with a large enough effect, not every such curve was filed as active). Put shortly: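 Emission at 460 and 530 nm (excitation 405 nm) reports SIE-controlled beta-lactamase in ME-180 cells. Cells received compound with 40 pM IL-6 for 5 hrs at 37 C; data scaled between 300 pM IL-6 and 125 nM JAK-inhibitor controls.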
The target of assay [16] is Bile acid receptor (Homo sapiens) (UniProt Q96RI1). The experiment in a line: qHTS assay for small molecule agonists of farnesoid X receptor signaling (AID 588527; calls by dose curve;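 also: 0% = vehicle basal and 100% = reference agonist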). The conditions noted are these: HEK293T FXR-UAS-bla, beta-lactamase ratio, 16 h; active compounds read high. Put shortly:
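Read-out: beta-lactamase reporter fluorescence with CCF4 substrate in GeneBLAzer FXR-UAS-bla HEK293T cells, after 16 h compound exposure at 37 C. Response scaled between DMSO basal (0%) and chenodeoxycholic acid at 100 uM (100%).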

Assay [17] has as its target Lysosomal acid glucosylceramidase (Homo sapiens) (UniProt P04062). In words: Glucocerebrosidase-p2 (AID 348; in the data active = potency below about 10 µM; also: potency is read from the fitted curve at half-maximal effect). The conditions noted are these: purified GBA, blue fluorogenic substrate, 40 min. In short, it runs like this:
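Normal human glucocerebrosidase (0.2 nM) with blue fluorogenic substrate (80 uM final) in citrate/phosphate pH 5.9 with 10mM sodium taurocholate, 0.01% tween-20; 40 min RT, NaOH/glycine stop; fluorescence Ex 365/Em 440; AC50 from a titration from 0.6 nM upwards.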

The target in assay [18] is Cytochrome P450 3A4 (Homo sapiens) (UniProt P08684). In words: qHTS Assay for Activators of Cytochrome P450 3A4 (AID 885). Also: nearly all actives have a fitted effect of over 65% in size. Put shortly: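 Activators are scored by enhanced luminescence from CYP3A4 conversion of luciferin-PPXE (25uM, equal to KM) to luciferin, after 60 min at RT with an NADPH-regenerating system.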
Assay [19] deals with DNA dC->dU-editing enzyme APOBEC-3G (Homo sapiens) (UniProt Q9HC16). In words: qHTS for inhibitors of Vif-A3G interactions: Validation (AID 588379). Also: 0% is about no effect. In short, it runs like this:
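Yellow fluorescence (Ex 488, Em 500-530) of Vif-coexpressing HeLa A3G-eYFP cells, scanned by Acumen cytometer, reports blocked A3G degradation. Cells plated at 700/well overnight at 37 deg C before compound addition, then a further overnight compound incubation at 37 deg C.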

Several values for one entry are separate records, joined by “and”; a condition that tells them apart may be missing. Equal entries are not always repeated. Unmarked numbers belong to inactive results. Records with an inconclusive call do not appear. Activity calls are given as the source filed them. Unless noted, calls follow the shape of the dose curve; as a rule, active = well fitted curve in the direction sought with a large enough effect; inconclusive = small, poorly fitted or top-dose-only effect, or another doubt; inactive = no such curve, though single readings can be large; an effect the other way counts as inactive or inconclusive.

Chain of Glucocorticoid receptor (Homo sapiens) (P04150 whole entry, looked up): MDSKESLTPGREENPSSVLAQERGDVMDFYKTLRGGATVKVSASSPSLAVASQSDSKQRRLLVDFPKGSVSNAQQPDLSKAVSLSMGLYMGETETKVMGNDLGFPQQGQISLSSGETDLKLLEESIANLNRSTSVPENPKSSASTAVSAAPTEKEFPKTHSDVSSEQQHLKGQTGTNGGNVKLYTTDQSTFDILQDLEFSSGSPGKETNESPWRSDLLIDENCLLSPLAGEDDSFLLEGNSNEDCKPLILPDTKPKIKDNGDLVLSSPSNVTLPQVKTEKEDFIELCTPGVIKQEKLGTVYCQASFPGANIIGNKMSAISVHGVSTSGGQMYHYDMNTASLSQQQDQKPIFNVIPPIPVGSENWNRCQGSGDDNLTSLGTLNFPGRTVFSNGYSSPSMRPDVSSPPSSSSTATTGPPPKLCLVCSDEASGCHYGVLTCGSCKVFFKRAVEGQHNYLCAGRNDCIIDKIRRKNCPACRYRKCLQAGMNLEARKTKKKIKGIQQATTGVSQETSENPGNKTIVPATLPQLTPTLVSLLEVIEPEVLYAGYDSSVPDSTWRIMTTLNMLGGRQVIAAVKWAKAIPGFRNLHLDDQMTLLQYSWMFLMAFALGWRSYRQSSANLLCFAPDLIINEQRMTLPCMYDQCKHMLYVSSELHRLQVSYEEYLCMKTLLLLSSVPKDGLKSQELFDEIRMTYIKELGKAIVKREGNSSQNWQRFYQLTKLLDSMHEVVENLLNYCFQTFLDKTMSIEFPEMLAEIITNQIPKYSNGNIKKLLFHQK
Chain of Cytochrome P450 1A2 (Homo sapiens) (P05177 whole entry, looked up): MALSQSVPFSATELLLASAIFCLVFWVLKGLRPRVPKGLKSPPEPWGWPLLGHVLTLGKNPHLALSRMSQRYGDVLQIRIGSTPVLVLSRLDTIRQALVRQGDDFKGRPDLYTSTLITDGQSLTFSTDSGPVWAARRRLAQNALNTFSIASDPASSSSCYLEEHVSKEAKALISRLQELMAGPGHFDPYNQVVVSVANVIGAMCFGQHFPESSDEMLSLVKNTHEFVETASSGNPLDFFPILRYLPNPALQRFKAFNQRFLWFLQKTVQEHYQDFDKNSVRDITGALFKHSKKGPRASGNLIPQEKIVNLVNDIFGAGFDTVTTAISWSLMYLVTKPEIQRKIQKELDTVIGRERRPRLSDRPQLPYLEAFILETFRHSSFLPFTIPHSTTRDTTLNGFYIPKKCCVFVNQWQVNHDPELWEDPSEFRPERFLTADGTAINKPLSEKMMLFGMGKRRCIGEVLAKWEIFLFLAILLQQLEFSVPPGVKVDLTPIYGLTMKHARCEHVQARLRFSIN
Chain of Androgen receptor (Homo sapiens) (P10275 whole entry, looked up): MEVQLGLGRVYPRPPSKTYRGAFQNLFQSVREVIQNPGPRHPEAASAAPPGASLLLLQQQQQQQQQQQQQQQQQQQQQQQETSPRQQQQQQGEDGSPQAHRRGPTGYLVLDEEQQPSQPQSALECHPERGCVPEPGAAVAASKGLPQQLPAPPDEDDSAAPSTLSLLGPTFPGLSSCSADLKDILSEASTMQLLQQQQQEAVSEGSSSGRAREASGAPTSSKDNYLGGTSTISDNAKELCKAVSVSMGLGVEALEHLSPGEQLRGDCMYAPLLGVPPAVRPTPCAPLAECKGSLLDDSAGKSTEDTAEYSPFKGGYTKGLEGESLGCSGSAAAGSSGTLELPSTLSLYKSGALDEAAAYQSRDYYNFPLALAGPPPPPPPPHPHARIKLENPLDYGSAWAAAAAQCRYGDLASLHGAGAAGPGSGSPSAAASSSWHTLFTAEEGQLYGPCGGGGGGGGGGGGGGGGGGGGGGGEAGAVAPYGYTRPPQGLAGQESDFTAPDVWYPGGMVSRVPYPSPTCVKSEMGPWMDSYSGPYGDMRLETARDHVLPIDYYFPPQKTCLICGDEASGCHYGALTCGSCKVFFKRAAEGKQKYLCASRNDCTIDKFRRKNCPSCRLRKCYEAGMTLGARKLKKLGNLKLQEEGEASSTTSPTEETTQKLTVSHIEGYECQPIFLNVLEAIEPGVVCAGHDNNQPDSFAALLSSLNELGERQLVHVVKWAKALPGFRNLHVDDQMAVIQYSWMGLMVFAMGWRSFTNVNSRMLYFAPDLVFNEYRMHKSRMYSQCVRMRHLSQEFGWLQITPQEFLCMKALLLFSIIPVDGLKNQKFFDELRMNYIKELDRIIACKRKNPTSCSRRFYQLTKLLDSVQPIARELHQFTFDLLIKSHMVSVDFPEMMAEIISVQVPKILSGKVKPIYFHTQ
Chain of 3',5'-cyclic-AMP phosphodiesterase 4B (Homo sapiens) (Q07343 whole entry, looked up): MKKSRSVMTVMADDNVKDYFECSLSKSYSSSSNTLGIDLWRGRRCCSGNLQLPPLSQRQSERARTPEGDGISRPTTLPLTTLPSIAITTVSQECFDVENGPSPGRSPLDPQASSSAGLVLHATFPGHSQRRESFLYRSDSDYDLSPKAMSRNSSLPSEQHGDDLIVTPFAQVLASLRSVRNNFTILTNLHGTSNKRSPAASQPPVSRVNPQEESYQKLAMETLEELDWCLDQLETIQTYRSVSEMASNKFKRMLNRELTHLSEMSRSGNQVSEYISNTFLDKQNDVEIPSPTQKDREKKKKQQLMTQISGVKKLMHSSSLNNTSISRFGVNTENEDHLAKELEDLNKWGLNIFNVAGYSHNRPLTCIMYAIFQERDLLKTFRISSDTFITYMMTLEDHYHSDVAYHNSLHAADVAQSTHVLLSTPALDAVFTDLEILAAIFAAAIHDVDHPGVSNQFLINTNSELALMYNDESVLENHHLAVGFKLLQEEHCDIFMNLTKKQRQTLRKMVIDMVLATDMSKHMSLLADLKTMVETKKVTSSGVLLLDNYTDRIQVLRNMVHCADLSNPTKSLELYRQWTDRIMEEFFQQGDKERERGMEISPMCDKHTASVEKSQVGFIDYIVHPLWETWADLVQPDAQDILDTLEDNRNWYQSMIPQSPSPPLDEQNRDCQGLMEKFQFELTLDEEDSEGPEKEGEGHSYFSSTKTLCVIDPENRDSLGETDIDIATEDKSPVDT
Chain of Ubiquitin carboxyl-terminal hydrolase 1 (Homo sapiens) (O94782 whole entry, looked up): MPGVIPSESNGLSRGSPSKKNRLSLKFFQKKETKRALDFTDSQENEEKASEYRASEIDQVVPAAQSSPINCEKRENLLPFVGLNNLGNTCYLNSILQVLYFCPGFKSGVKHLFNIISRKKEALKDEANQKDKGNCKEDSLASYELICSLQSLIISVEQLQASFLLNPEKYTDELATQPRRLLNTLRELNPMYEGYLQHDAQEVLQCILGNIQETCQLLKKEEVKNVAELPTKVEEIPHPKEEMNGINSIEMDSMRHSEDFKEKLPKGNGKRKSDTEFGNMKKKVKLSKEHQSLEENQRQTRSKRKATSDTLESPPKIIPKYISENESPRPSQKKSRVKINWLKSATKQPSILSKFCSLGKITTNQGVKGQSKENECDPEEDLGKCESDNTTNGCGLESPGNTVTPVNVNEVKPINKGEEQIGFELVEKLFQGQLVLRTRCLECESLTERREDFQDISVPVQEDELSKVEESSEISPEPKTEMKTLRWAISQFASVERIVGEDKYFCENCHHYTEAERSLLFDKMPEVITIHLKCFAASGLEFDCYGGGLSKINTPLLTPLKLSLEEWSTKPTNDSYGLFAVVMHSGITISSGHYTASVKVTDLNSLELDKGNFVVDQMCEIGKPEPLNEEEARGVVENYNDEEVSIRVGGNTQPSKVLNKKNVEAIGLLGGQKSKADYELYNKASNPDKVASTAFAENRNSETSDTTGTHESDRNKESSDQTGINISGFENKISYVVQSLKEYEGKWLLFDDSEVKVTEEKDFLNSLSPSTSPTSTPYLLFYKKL
Chain of Cytochrome P450 3A4 (Homo sapiens) (P08684 whole entry, looked up): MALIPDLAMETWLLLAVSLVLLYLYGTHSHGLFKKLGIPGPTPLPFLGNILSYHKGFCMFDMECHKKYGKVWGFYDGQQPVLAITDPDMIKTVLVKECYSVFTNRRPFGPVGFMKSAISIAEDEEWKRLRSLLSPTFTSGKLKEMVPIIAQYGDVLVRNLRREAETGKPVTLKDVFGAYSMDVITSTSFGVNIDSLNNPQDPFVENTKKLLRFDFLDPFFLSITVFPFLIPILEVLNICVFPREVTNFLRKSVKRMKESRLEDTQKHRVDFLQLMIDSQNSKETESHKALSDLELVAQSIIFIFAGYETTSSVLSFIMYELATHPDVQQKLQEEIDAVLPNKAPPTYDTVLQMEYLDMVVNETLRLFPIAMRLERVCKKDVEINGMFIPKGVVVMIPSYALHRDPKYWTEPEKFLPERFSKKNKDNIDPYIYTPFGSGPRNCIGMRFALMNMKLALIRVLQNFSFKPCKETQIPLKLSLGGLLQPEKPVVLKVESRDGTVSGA
Chain of Bile acid receptor (Homo sapiens) (Q96RI1 whole entry, looked up): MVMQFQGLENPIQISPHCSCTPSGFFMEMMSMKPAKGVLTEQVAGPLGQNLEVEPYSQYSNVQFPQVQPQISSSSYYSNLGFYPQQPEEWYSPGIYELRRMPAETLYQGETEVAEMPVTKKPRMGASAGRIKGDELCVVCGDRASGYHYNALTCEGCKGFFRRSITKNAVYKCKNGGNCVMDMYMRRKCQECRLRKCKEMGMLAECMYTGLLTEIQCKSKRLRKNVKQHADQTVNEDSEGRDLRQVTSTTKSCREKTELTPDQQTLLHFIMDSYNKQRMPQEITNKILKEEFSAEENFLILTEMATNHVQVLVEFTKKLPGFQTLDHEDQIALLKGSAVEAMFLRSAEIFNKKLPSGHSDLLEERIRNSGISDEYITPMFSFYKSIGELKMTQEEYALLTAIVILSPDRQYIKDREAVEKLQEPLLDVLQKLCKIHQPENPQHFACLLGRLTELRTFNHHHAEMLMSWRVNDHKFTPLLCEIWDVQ

As for `COc1ccc2c(c1OC)CN1CCc3cc4c(cc3[C@H]1C2)OCO4`, the molecule was classed as inactive in assay [1]. In addition, the Potency was 1.58 µM (active) in [2], more than 20.6 µM in assay [4], more than 20.6 µM in [5] and 2 µM (active) in assay [8]. Further, the activity change, negative = inhibition in assay [3] (at 17.2 µM (top of the series)) is -25.2%. Moreover, the Potency entry in assay [6] and in assay [7] was “inactive” each time.
`O=C(CC[N+](=O)[O-])OCC1OC(O)C(OC(=O)CC[N+](=O)[O-])[C@@H](OC(=O)CC[N+](=O)[O-])C1OC(=O)CC[N+](=O)[O-]` (stereo partly drawn): the Potency result in [9] and in assay [10] was “inactive” in each case.
Consider `[O-][Br+2]([O-])O`, for which the activation in [11] is 4.89% and 1.1%; in [13] it was 0.211% and 0.528%. The Potency result in assay [12] and in assay [14] was “inactive” throughout.
As to `CC(=O)O[C@H]1C[C@@H](O[C@@H]2[C@H](C)O[C@H](O[C@@H]3[C@H](C)O[C@H](O[C@@H]4CC[C@@]5(C)[C@@H](CC[C@]6(C)[C@]5(C)C[C@H](O)[C@]5(C)[C@@H](C7=CC(=O)OC7)CC[C@@]56O)C4)C[C@@H]3O)C[C@@H]2O)O[C@@H](C)[C@H]1O[C@H]1O[C@@H](CO)[C@@H](O)[C@@H](O)[C@@H]1O`, the Potency result in assay [2] was “inactive”. Also, the Potency in assay [4] is more than 20.6 µM.
Turning to `ClC(Cl)=C(Cl)Cl`, the Potency entry in [14] was “inactive”.
Take `C=CC(N)=O`: the Potency result in assay [14] was “inactive”.
Consider `CCN1C[C@@]2(COC)CC[C@H](O)[C@@]34[C@@H]2C[C@@H]([C@@H]13)[C@]1(O)C[C@@H](OC)C2C[C@H]4[C@H]1[C@H]2OC(C)=O`, for which the molecule was classed as inactive in assay [1] and in assay [15]. Besides, the Potency entry in [2], in assay [6] and in assay [7] was “inactive” each time. Besides, the activity change, negative = inhibition in [3] (at 17.2 µM (top of the series)) is -14.2%. Besides, the Potency in assay [4] and in [5] was more than 20.6 µM in each case.
Turning to `O=C(Cl)C(Cl)(Cl)Cl`, the activation in assay [16] is -1.96%; in assay [13] it was -1.07%.
Take `O=C(Oc1ccccc1)N1CCC[C@@]2(CCN(C(c3ccccc3)c3ccccc3)C2)C1`: the figures for the Potency in assay [17] and in [5] were more than 11.4 µM and more than 46 µM, respectively. Besides, the molecule was classed as inactive in assay [1] and in assay [15]. Besides, in assay [3] (at 7.69 µM (top of the series)), the activity change, negative = inhibition is -12.9%. Moreover, the Potency result in [6] and in assay [18] was “inactive” each time.
Consider `C[C@@H]1O[C@H](O[C@@H]2CC[C@@]3(C=O)[C@H]4CC[C@@]5(C)[C@@H](C6=CC(=O)OC6)CC[C@@]5(O)[C@@H]4CC[C@]3(O)C2)C[C@H](O)[C@@H]1O`, for which the Potency in assay [4] and in assay [5] was more than 20.6 µM each time. In addition, the Potency result in assay [6] and in assay [7] was “inactive” in each case.
`CC(O)CCl` (stereo not drawn): in assay [13], the activation is 1% and -0.134%.
For `Cc1nnc2ccc(-c3cccc(C(F)(F)F)c3)nn12`, the Potency was 0.0794 µM (active) in [2], more than 46 µM in assay [4] and more than 46 µM in assay [5]. The Potency result in [6] and in [7] was “inactive” each time. In addition, in assay [19], the molecule was classed as inactive.
For the molecule `O=c1ccc2cc(O[C@H]3OC(CO)C(O)C(O)C3O)c(O)cc2o1` (stereo partly drawn), the Potency result in [9] and in [10] was “inactive” in each case.
